An excerpt weighted towards active compounds, which were near 2.2% of everything screened.
Hsp70 act: transcriptional activators of Hsp70; AID 1203; HeLa Hsp70 promoter luciferase reporter, luminescence; scaled: vehicle 0, proteasome-inhibitor control 100%; 0.04% of 200,000 active; activation, % at 10 µM;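 active means activation above the mean across all tested compounds plus 3 SD, cutoff set per campaign, cut at about 5.5% in these data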;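 further: 100% = MG132 at 30 µM as the positive control and 0% = DMSO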
GalR3 antagonist: blocks the human galanin receptor 3 | HEK293 GalR3-CNG cAMP membrane potential fluorescence; galR3 body fused to GalR1 C-terminus | 0.44% of 360,000 active | AID 651719 | O60755 | inhibition, % at 3 µM;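 active means inhibition above the screen-wide average plus 3 SD, cut at about 13% in these data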;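 further: forskolin and galanin both at EC90 stimulate the cells; cAMP rise reported by CNG channel membrane potential dye signal; 0% = forskolin plus galanin with DMSO and 100% = forskolin alone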
Target sequence (O60755 1-299 limits assumed): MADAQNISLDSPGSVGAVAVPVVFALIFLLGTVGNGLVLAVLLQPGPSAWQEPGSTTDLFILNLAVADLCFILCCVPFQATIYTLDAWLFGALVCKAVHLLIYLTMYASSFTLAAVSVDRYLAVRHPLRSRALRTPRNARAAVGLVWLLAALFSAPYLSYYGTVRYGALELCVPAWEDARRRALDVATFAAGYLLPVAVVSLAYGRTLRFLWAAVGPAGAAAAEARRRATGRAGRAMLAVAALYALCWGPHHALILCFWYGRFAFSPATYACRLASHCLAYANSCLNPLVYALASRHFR
GAA850 FXN act: activators of GAA850 frataxin (FXN) promoter | HEK293 lucGAA850 FXN promoter luciferase reporter, 24 h; percent of 10 µM SAHA response | activation, % at 6 µM | 0.56% of 360,000 active | AID 540364;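 active means activation above the average of all compounds screened plus 3 SD, cutoff fixed separately per campaign, cut at about 7.5% in these data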;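 further: 0% = DMSO wells and 100% = 10 µM SAHA wells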
SMARCA2 act: SMARCA2 function activation, primary screen. MG213 cells, MMTV-luciferase reporter, dexamethasone, overnight. activation, % at 9.1 µM. 1% of 370,000 active; in the data active means activation above about 7.8%;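 further: 0% = vehicle wells and 100% = reference activator wells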
HIF act: HIF pathway transcriptional activation. U2OS HRE-luciferase reporter, luminescence; normalized: DMSO 0%, desferrioxamine 100%. 0.32% of 300,000 active. activation, % at 7.5 µM (by protocol);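 active means mean activation of at least 10% of the iron chelator positive control signal, with at least half of replicates also reaching 10%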
An asterisk follows results filed as active; . = no result shown.

SMILES	Hsp70 act	GalR3 antagonist	GAA850 FXN act	SMARCA2 act	HIF act
COc1ccc(CCC(=O)Nc2cccc(S(=O)(=O)N3CCCCCC3)c2)cc1OC	.	-3.1	-0.9	-1.9	.
CCCC(=O)NC(c1ccc(Cl)cc1Cl)c1ccc2cccnc2c1O (stereo not given)	.	-9.8	-7.2	-1.2	74.2*
Cc1cc(C)nc(N/N=C/C2=C(O)CC(c3ccccc3)CC2=O)n1 (stereo not given)	.	-6.1	.	-3.6	22.4*
COc1ccc(/C=C/C(=O)NCCSCc2ccco2)cc1OC	.	-4.3	0.8	2.7	57.2*
CC(C)CN1CN2Cc3cc(F)ccc3C2CS1(=O)=O (stereo not given)	.	.	.	-1.8	.
CN1CCN(Cc2nc3ccccc3c(=O)n2Cc2nc(-c3ccccc3F)cs2)CC1	-0.5	-5.7	-8.0	1.2	19.9*
Cc1ccc(C(=O)N2CCC[C@@H]2C(=O)N2CCC[C@H]2C(=O)NCc2ccccc2)cc1	.	-4.7	.	-5.3	.
Cc1ccc(/C=N/NC(=O)c2c(-c3ccccc3)noc2C)c(O)c1	.	-1.9	-1.3	-1.9	17.8*
COc1nccc(C(F)(F)F)c1C(=O)NC(=O)Nc1ccccc1	.	0.2	-0.2	-1.6	139.6*
C[C@H]1COc2cc(Br)ccc2S(=O)(=O)N1Cc1cn(Cc2ccc(Br)cc2)nn1	.	.	.	-3.2	.
Cc1nc(N2CCOCC2)c2c(C)c(C(=O)Nc3ccc(F)cc3Cl)sc2n1	0.0	13.5*	0.9	-3.7	-0.2
CC1(C)Oc2ccc(C(=O)NC3CCCC3)cc2NC1=O	.	.	.	-3.8	.
O=[N+]([O-])c1ccc(CSc2nnc(-c3cccc(Cl)c3)n2Cc2ccco2)cc1	.	.	.	-7.0	.
Oc1ccccc1N=Nc1nc(-c2ccccc2)c(-c2ccccc2)[nH]1	-0.6	-8.1	-15.1	-3.0	220.2*
COc1ccccc1N1CCN(CCCNC(=O)C2CCCN(c3ncnc4c3nc3n4CCCCC3)C2)CC1 (stereo not given)	.	0.6	-3.5	2.7	133.6*
O=C(NN=Cc1ccc(O)cc1)c1cc(-c2ccc(Cl)cc2)n[nH]1	.	.	.	-0.9	.
CC(C)[C@H]1COc2c3ccccc3nn21	.	.	.	-2.6	.
COc1ccc(Cl)c(OC)c1C(=O)NC(=O)Nc1c(F)cc(F)cc1F	.	-1.5	-2.9	-3.3	19.4*
c1ccc(-c2csc3ncnc(NCC4COc5ccccc5O4)c23)cc1 (stereo not given)	0.0	88.4*	-6.2	-7.3	-1.0
COCCCN1C(=O)[C@H](CC(=O)NCC2CCCCC2)[C@]2(C(=O)OC)CCCCC=C12	.	.	.	-4.3	.
O=C(N/N=C\c1c(O)ccc2ccccc12)c1ccc(S(=O)(=O)N2CCCCC2)cc1	-0.2	3.8	1.5	-0.4	22.6*
CC(C)C[C@@H]1COc2cc(Br)ccc2S(=O)(=O)N1Cc1cn(Cc2ccccc2)nn1	.	.	.	-5.5	.
COc1cccc(/C=N/Nc2nc3ccccc3[nH]2)c1O	.	-5.0	-9.4	-4.3	11.0*
CCN1CCN(c2ccc(S(=O)(=O)N3CCCCC3)cc2NC(=O)/C=C/c2ccc(F)cc2)CC1	.	0.7	-1.3	6.2	0.3
CCOc1ccc(OCCC(=O)OCC(=O)N2CCN(S(=O)(=O)c3ccc(Cl)cc3)CC2)cc1	.	-0.4	9.7*	1.2	0.2
SMILES	Hsp70 act	GalR3 antagonist	GAA850 FXN act	SMARCA2 act	HIF act
COC(=O)[C@]12C[C@H](CC(=O)N3CCN(C(=O)c4ccco4)CC3)C(=O)N(CCC3=CCCCC3)C1=C[C@H](COCc1ccccc1)O[C@@H]2C	.	-3.8	.	-1.3	.
CC(C)C[C@@H]1NC(=O)[C@H]2C[C@@]3(C)c4ccccc4N[C@H]3N2C1=O	.	.	.	-6.0	.
Cn1cc(CC(=O)N2CCN(c3ccc(Cl)cc3)CC2)c2ccccc21	-0.3	0.5	2.8	-1.0	42.2*
CCOC(=O)Cn1cc(CN2CCS(=O)(=O)N(Cc3ccccc3)C(C(=O)OC)C2)nn1 (stereo not given)	.	.	.	-1.7	.
CN(CCCOC(=O)CC1C=CCC1)C1CN(Cc2cn(Cc3ccccc3Cl)nn2)S(=O)(=O)C1 (stereo not given)	.	.	.	-1.5	.
CC(COc1ccc(OC(F)(F)F)cc1)CN1CCC(C(O)(c2ccccc2)c2ccccc2)CC1 (stereo not given)	.	.	.	-9.9	.
Nc1ccccc1NC(=O)c1ccccc1	1.5	-8.7	4.3	1.6	24.6*
CC(=O)c1cccc(N(C(=O)c2ccccn2)C(C(=O)NC2CCCCC2)c2ccccc2)c1 (stereo not given)	.	-7.2	-1.8	-2.2	38.6*
O=C(CSc1nc2ccccc2c(=O)[nH]1)Nc1ccc(Br)cc1	.	-1.6	0.3	-2.0	38.1*
CCOc1ccc(NC(=O)CSc2nnc(Cn3cnc4ccccc43)n2C)cc1	-0.1	-2.5	-3.0	-0.1	19.8*
COc1ccccc1N1CCN(Cc2cc(Br)c(O)c3ncccc23)CC1	-0.5	.	-0.6	-1.5	12.5*

Screens: PubChem BioAssay, several laboratories
